An excerpt weighted towards active compounds, which were near 4.1% of everything screened.
DAX1 inh-1 = inhibitors of human orphan nuclear receptor DAX1 (NR0B1). HEK293 Gal4-DAX1 luciferase reporter, luminescence. hit rate 0.99% among 340,000. inhibition, % at 6.75 µM. AID 504766. P51843;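 active = inhibition above the mean over all tested compounds plus 3 SD, cut at about 4.2% in these data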;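 note: inhibition shows as a rise in luminescence from relieved DAX1 repression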
Target sequence (P51843 207-470 limits assumed): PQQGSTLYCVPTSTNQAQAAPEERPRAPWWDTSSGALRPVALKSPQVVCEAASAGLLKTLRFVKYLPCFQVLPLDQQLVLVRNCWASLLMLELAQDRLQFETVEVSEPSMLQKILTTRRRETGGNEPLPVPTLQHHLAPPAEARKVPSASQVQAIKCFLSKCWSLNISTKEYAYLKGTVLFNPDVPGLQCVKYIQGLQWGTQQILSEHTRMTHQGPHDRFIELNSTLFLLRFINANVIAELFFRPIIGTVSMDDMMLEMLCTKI
hgDAF-12 ag = hgDAF-12 agonism, primary luciferase screen; HEK293 GAL4-hgDAF12 UAS-luciferase reporter, agonist luminescence; normalized to butyrate control; activation, % at 6.8 µM; hit rate 1.8% among 370,000; AID 687014;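 active = activation above a cutoff set at the mean of all screened compounds plus 3 SD, cut at about 10% in these data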
ssDAF12 agonist = activates DAF-12 receptor from parasite S. stercoralis; activation, % at 6.8 µM; hit rate 1% among 370,000; HEK293 ssDAF-12/GRIP1 lit1-tk-luc reporter, luminescence; % of 3 µM dafachronic acid response; AID 652126;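 active = activation above the mean over all tested compounds plus 3 SD, cut at about 0.9% in these data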
DAX1 inh-2 = DAX1 (NR0B1) inhibition, primary screen. HEK293T StAR-luciferase reporter, SF-1/DAX-1 repression relief. AID 652010. hit rate 1.1% among 370,000. inhibition, % at 6.8 µM;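 active = inhibition above the mean over all tested compounds plus 3 SD, cut at about 3.6% in these data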;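 note: higher inhibition means more luminescence from relief of DAX-1 repression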
hcDAF-12 act = H. contortus DAF-12 activation, primary screen | activation, % at 6.8 µM | hit rate 1.4% among 370,000 | HEK293 hcDAF-12 lit1-tk-luc reporter, luminescence; 0% DMSO, 100% Δ7-dafachronic acid | AID 652067;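 active = activation above the mean of all tested compounds plus 3 SD, cut at about 5.5% in these data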
LXR ag = LXR-beta agonism as hcDAF-12 counter-screen | HEK293 Gal4-LXR tk-luc reporter, luminescence, 24 h; normalized: DMSO 0%, positive control 100% | shares compounds with hcDAF-12 act | 3,400 tested, under 10 active | activation, % at 6.8 µM;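 active = mean percent activation of the reporter above a cutoff set as the average over tested compounds plus their standard deviation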
hcDAF12 conf = hcDAF-12 agonism, confirmation assay | shares compounds with hcDAF-12 act | activation, % at 6.8 µM | hit rate 61% among 3,400 | HEK293 hcDAF-12 lit1-tk-luc reporter, luminescence; % of Δ7-dafachronic acid response;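 active = mean activation across triplicate tests above the threshold derived from the earlier primary screen, cut at about 5.5% in these data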
Each line names hits and unclear results; the compound was inactive in the other large screens (follow-up assays come after a bar, where shown).

CCOC(=O)c1ccc(S(=O)(=O)Nc2cc(C(=O)O)ccc2Cl)cc1	hcDAF-12 act 7.2 | LXR ag inactive | hcDAF12 conf inactive
CCCCCCCCN1CN2Cc3ccccc3C2CS1(=O)=O (centres undefined)	none (no result: DAX1 inh-1)
Cc1[nH][nH]c(=O)c1N=Nc1ccc(S(N)(=O)=O)cc1	none (no result: DAX1 inh-1)
COc1ccc(-c2nc3c4ccccc4ccn3c2Cc2ccccc2)cc1OC	ssDAF12 agonist 2.8, hcDAF-12 act 11.3 (no result: DAX1 inh-1) | LXR ag inactive | hcDAF12 conf 9.9
CCCCN(C)C(=O)c1sc(=O)n(Cc2c(C)cccc2C)c1C	none (no result: DAX1 inh-1)
Cc1cc(/C=C2\SC(=S)NC2=O)c(C)n1-c1ccccc1	ssDAF12 agonist 1.6, hcDAF-12 act 13.4 (no result: DAX1 inh-1) | LXR ag inactive | hcDAF12 conf 12.8
O=C1C[C@@H](c2ccccc2)N=C2N(CC3CC3)C/C(=C/c3ccccc3)N12	none (no result: DAX1 inh-1)
O=C(COc1ccc(F)cc1)NCCCn1ccnc1	none
O=C(/C=C/c1ccc([N+](=O)[O-])cc1)NCc1ccccn1	none
Cc1ccc(S(=O)(=O)NNC(=O)c2cccnc2)cc1	none
Nc1c(-c2ccccc2)n[nH]c1-c1ccccc1	hcDAF-12 act 7.0 | LXR ag inactive | hcDAF12 conf 7.7
CCN(C(=O)/C=C/c1ccc(OC)cc1)C1CCCCC1	none
Nc1c(Br)cc2oc(-c3ccccc3)nc2c1Br	DAX1 inh-1 5.0, ssDAF12 agonist 1.1, hcDAF-12 act 7.4 | LXR ag inactive | hcDAF12 conf 16.9
CC[C@H](CCCc1ccc(OC)cc1)CCC(=O)N(c1ccccc1)c1ccccc1	none (no result: DAX1 inh-1)
COc1ccc(Cl)cc1-c1nc(-c2ccc(Br)o2)no1	hcDAF-12 act 8.2 | LXR ag inactive | hcDAF12 conf 8.8
COc1ccccc1CN1CCc2c([nH]c3ccccc23)C1	none
Nc1ccccc1N=Nc1ccccc1N	hcDAF-12 act 6.7 | LXR ag inactive | hcDAF12 conf 9.2
N#Cc1ccsc1NC(=O)CN1C(=O)NC2(CCCCC2)C1=O	none
CC(C)c1cc(C(C)C)c(S(=O)(=O)N2CCCC(C(=O)N3CCN(Cc4ccccc4)CC3)C2)c(C(C)C)c1 (centres undefined)	none (no result: DAX1 inh-1)
C=CCN1CCN(C(=O)c2oc3ccccc3c2C)CC1	hcDAF-12 act 7.5 | LXR ag inactive | hcDAF12 conf inactive
C#CCNC(=O)C[C@@H]1C(=O)N(Cc2ccc(OC)cc2)/C2=C/CCCCC[C@@]21C(=O)OCC	none (no result: DAX1 inh-1)
Cc1cccc(NC(=O)Nc2ccc(Br)cc2)n1	ssDAF12 agonist 1.3, hcDAF-12 act 7.6 | LXR ag inactive | hcDAF12 conf 6.2
Cc1ccc2nc(-c3ccccc3)cc(C(=O)NCC3CCCO3)c2c1 (centres undefined)	none (no result: DAX1 inh-1)
O=C(NC(=S)Nc1cc([N+](=O)[O-])ccc1Cl)c1ccccc1	hcDAF-12 act 6.6 | LXR ag inactive | hcDAF12 conf 6.0
Cc1nnc(SCC(=O)c2ccc(Cl)cc2)n(N)c1=O	hcDAF-12 act 9.6 | LXR ag inactive | hcDAF12 conf inactive
CCN(CC(=O)N1CCCC1)S(=O)(=O)c1ccccc1	none
COc1ccc(/C=C2\SC(=O)N(CC(=O)Nc3ccc(O)cc3)C2=O)cc1OC	none
Cc1cc(NC(=O)CCCOc2ccc(Cl)cc2Cl)no1	none
Oc1ccc(Cl)cc1-c1cc(-c2ccco2)[nH]n1	hcDAF-12 act 7.6 | LXR ag inactive | hcDAF12 conf inactive
O=C(NC(=S)Nc1ccc(Cl)cc1)c1ccccc1	hgDAF-12 ag 13, hcDAF-12 act 8.0 | LXR ag inactive | hcDAF12 conf inactive
COc1ccccc1Cc1c(-c2ccccc2)nc2c3ccccc3ccn12	ssDAF12 agonist 1.4, hcDAF-12 act 6.6 (no result: DAX1 inh-1) | LXR ag inactive | hcDAF12 conf 6.0
Cc1nc2c(-c3ccccc3)c(C)nn2c(N)c1-c1ccccc1	none
N#Cc1c(SCC(=O)Nc2nc3ccccc3s2)sc2c(O)cc(=O)[nH]c12	hcDAF-12 act 7.9 | LXR ag inactive | hcDAF12 conf inactive
COCCNC(=S)N(CCc1c(C)[nH]c2ccccc12)Cc1cccnc1	none
CC1CCCN(C(=O)c2cccc(S(=O)(=O)NCc3ccccc3)c2)C1 (centres undefined)	none
Cc1cc(C(=O)Cn2nc(C(=O)O)c3ccccc3c2=O)c(C)n1C1CC1	none
O=S(=O)(c1ccccc1)n1ccc2ccccc21	none
COc1cc(-n2c(C)nc3cc(C(=O)N4CCCCC4)ccc32)cc(OC)c1OC	none (no result: DAX1 inh-1)
Nn1cnc2scc(-c3ccc(Cl)cc3)c2c1=O	ssDAF12 agonist 1.7, hcDAF-12 act 6.9 | LXR ag inactive | hcDAF12 conf inactive
N/C(=N\OC(=O)COc1ccc(Br)cc1Cl)c1ccccn1	DAX1 inh-2 4.2, hcDAF-12 act 9.8 | LXR ag inactive | hcDAF12 conf 7.6
COc1cccc(-c2ccc(CC[C@H]3O[C@H]4CC[C@@H](CO)O[C@H]4C[C@H]3NC(=O)c3cnccn3)cc2)c1	none (no result: DAX1 inh-1)
c1cncc(Nc2nc(-c3cccnc3)cs2)c1	hcDAF-12 act 7.2 | LXR ag inactive | hcDAF12 conf inactive
Nc1c(C(=O)N2CCN(c3ccccc3)CC2)nnn1Cc1ccc(Cl)cc1	none (no result: DAX1 inh-1)
CNC(=S)N/N=C1\C(=O)c2cccc3cccc1c23	hcDAF-12 act 10.6 | LXR ag inactive | hcDAF12 conf 9.7
Nc1nc2c(Cl)cc(Cl)cc2s1	none
CC(C)C(=O)Nc1ccc(NC(=O)c2cccnc2)cn1	none
Cc1ccccc1-c1nc(-c2ccc(Br)o2)no1	ssDAF12 agonist 2.3, hcDAF-12 act 17.2 | LXR ag inactive | hcDAF12 conf 12.1
FC(F)(F)c1cccc(-c2cc3nc(NCCCn4ccnc4)ccn3n2)c1	none (no result: DAX1 inh-1)
COC(=O)c1cn(-c2nc3ccccc3s2)nn1	hcDAF-12 act 7.8 (no result: DAX1 inh-1) | LXR ag inactive | hcDAF12 conf inactive
Cc1nc(-c2ccccc2)sc1C(=O)O	none
COc1ccc(NC(=O)[C@@]2(CC(=O)O)CC(/C=C/c3ccccc3)=NO2)cc1	hcDAF-12 act 7.9 | LXR ag inactive | hcDAF12 conf inactive
Cc1cccnc1Nc1nc(-c2ccccc2)cs1	hgDAF-12 ag 12.6, ssDAF12 agonist 1.7, DAX1 inh-2 3.7, hcDAF-12 act 13.7 | LXR ag inactive | hcDAF12 conf 13.5
Cc1ccc(N/N=C2\CS(=O)(=O)N(C)c3ccsc32)cc1	DAX1 inh-1 11, ssDAF12 agonist 1.2, hcDAF-12 act 10 | LXR ag inactive | hcDAF12 conf 8.7
O=c1oc(-c2ccccc2)nc2sc3c(c12)CCCC3	none
